Data reported in PubChem BioAssay.
A number with no mark means an inactive call. Calls of active or inactive are those of the source.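 How the source made its calls: active means inhibition above the hit cutoff set in the earlier primary screen (cut at about 27% in these data); inactive means the rest.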

Biological target: Protein phosphatase methylesterase 1 (Homo sapiens) (UniProt Q9Y570)
Experiment: human PME-1 methylesterase inhibition confirmation – biochemical, fluorescence polarization, FP-Rh probe, triplicate (AID 2171);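 further: 0% = enzyme with DMSO and 100% = wells lacking PME-1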
Conditions: recombinant PME-1, FP-Rh probe fluorescence polarization; at 5.9 µM; stronger effect = higher value

Sequence of Protein phosphatase methylesterase 1 (Homo sapiens) (Q9Y570 whole entry, looked up): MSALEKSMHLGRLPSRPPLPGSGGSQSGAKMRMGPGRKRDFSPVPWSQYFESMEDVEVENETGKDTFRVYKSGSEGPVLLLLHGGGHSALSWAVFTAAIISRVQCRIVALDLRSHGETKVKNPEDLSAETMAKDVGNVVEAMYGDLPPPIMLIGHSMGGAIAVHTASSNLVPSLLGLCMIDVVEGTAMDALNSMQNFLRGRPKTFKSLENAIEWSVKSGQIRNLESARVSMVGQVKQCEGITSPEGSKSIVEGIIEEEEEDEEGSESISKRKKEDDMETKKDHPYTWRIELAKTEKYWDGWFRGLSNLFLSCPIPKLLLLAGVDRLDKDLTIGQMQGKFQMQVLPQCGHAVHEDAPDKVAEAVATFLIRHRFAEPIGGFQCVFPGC

| Structure (SMILES) | inhibition |
| --- | --- |
| Cc1oc(-c2ccc3ccccc3c2)nc1CN(C)C(C)c1ccncn1 (stereo not given) | 4.93% |
| CCCCN(CC)CCCNC(=O)c1cn(CC)c2ccc(S(=O)(=O)N3CCc4ccccc4C3)cc2c1=O | 59.1% (active) |
| CC(C)c1ccc2[nH]c(O)c(N=NC(=O)c3cccc(S(=O)(=O)N4CCCCC4)c3)c2c1 | 58.3% (active) |
| Cc1ccsc1C=Nc1ccc(O)cc1 | 3.81% |
| O=C(N/N=C/c1c[nH]c2ccccc12)c1cc(-c2cccc3ccccc23)n[nH]1 | 2.43% |
| O=C(CNc1ccc2ccccc2c1)N/N=C/c1ccc(OC(=O)/C=C/c2ccco2)cc1 | 11.7% |
| CCOC(=O)CSc1nc2cc3c(cc2cc1C#N)OCCO3 | 20.1% |
| COc1ccc(NC(=O)C2CCN(C(=O)c3cccs3)CC2)cc1OC | 5.2% |
| CCCCCCC(=O)Nc1nc(C)c(-c2csc(Nc3cc(OC)ccc3OC)n2)s1 | 65% (active) |
| Cc1cc(N/N=C/c2c(O)ccc3ccccc23)nc(-c2ccccc2O)n1 | 23.6% |
| COc1ccc(O)c(-c2cc(-c3cccc(Br)c3)n[nH]2)c1 | 23.7% |
| C=CCc1cccc(/C=N/NC(=O)CNc2cccc3ccccc23)c1O | 17.8% |
| O=C(N/N=C/c1cc(Cl)c(O)c(Cl)c1)c1cc2c(ccc3ccccc32)o1 | 38.5% (active) |
| Cc1cc(C(=O)CC#N)c(C)n1-c1ccc(OC(F)F)cc1 | 45.9% (active) |
| COc1ccccc1/C=C/C=N/n1c(-c2cc(-c3ccccc3)n[nH]2)n[nH]c1=S | 23.4% |
| Oc1ccc(N=Cc2ccc(OCc3ccccc3)cc2)cc1 | 6.36% |
| CCOC(=O)CCc1c(C)nc(SCCCn2c(=O)[nH]c3ccccc32)c(C#N)c1C | 22.6% |
| O=C1c2ccccc2-c2onc3ccc(NCCCn4ccnc4)c1c23 | 163% (active) |
| CCCCCCC(=O)N1CCC(c2nc3c(nnn3Cc3ccccc3Cl)c(=O)[nH]2)CC1 | 21.9% |
| COc1ccccc1NC(=O)c1sc2nc(-c3ccco3)ccc2c1N | 71.6% (active) |

| Structure (SMILES) | inhibition |
| --- | --- |
| Cc1ccc(C(=O)Nc2nnc(CC(=O)N/N=C/c3ccc(O)c(O)c3)s2)cc1 | -26.6% |
| Cc1cc(Br)ccc1N=C1NC(=O)CS1 | -3.07% |
| O=C(O)c1ccc(N/N=C/c2ccc(-c3ccc(Cl)cc3Cl)o2)cc1 | 85.9% (active) |
| CCCOc1ccc(C2Nc3cccc4cccc(c34)N2)cc1 | 38.3% (active) |
| CC(=O)Nc1ccc(Nc2c3c4c(cccc4n(C)c2=O)C(=O)c2ccccc2-3)cc1 | 31.5% (active) |
| CCc1ccc(S(=O)(=O)/N=C2\C=C(Nc3ccc(C(=O)O)cc3)C(=O)c3ccccc32)cc1 | 33.3% (active) |
| O=C(CNc1cccc2ccccc12)N/N=C/c1cccc(Oc2ccccc2)c1 | 31.1% (active) |
| CCc1ccc(-c2cc(C(=O)N/N=C/c3c[nH]c4ccccc34)[nH]n2)cc1 | 12% |
| CC(=O)Cc1cc(O)c2ccccc2c1OC(=O)c1ccc(Br)cc1 | 24.8% |
| Cc1cc(C)c2c(N)c(-c3nc4ccccc4[nH]3)sc2n1 | 3.16% |
| N=c1oc2cc(O)ccc2cc1C(=O)Nc1nc2ccccc2s1 | 25.7% |
| CCNc1c2c3c(cccc3n(C)c1=O)C(=O)c1ccccc1-2 | 80.2% (active) |
| COc1ccc(NC(=S)Nc2ccc3nsnc3c2)cc1 | 24.3% |
| O=C(CNc1ccccc1)N/N=C/c1c(O)ccc2ccccc12 | 17.1% |
| COc1ccc(/C=C/c2c(-c3ccc(OC)cc3)oc3cccnc23)cc1 | 24.5% |
| CCOc1cc(-c2cc(-c3ccc(N)cc3)nc(N)c2C#N)ccc1O | 41.5% (active) |
| C/C(=N/NC(=O)c1cc2ccccc2cc1O)C1C(=O)c2ccccc2C1=O | 68.6% (active) |
| Oc1ccc(/C=N/Nc2ccnc3cc(Cl)ccc23)cc1O | 5.4% |
| Oc1c(Br)cc(Br)c(/C=N/n2c(-c3ccccc3)n[nH]c2=S)c1Br | 45.5% (active) |
| Cc1ccc(NC(=S)NNc2ccc([N+](=O)[O-])cc2S(=O)(=O)Nc2ccccc2C(=O)O)cc1C | 60.2% (active) |
